Source: PubChem BioAssay
A selection: hits, their analogues and other compounds. The true share with any hit is near 1.6%.
GC-A act: GC-A (human) enzyme activation; HEK293 GC-A cells, cGMP TR-FRET, EC30 ANP; 0% at EC30 ANP, 100% saturating ANP; activation, % at 10 µM; 370,000 tested, 0.14% active; P16066; in the data active = activation above about 40%
Target sequence (P16066 whole entry, looked up): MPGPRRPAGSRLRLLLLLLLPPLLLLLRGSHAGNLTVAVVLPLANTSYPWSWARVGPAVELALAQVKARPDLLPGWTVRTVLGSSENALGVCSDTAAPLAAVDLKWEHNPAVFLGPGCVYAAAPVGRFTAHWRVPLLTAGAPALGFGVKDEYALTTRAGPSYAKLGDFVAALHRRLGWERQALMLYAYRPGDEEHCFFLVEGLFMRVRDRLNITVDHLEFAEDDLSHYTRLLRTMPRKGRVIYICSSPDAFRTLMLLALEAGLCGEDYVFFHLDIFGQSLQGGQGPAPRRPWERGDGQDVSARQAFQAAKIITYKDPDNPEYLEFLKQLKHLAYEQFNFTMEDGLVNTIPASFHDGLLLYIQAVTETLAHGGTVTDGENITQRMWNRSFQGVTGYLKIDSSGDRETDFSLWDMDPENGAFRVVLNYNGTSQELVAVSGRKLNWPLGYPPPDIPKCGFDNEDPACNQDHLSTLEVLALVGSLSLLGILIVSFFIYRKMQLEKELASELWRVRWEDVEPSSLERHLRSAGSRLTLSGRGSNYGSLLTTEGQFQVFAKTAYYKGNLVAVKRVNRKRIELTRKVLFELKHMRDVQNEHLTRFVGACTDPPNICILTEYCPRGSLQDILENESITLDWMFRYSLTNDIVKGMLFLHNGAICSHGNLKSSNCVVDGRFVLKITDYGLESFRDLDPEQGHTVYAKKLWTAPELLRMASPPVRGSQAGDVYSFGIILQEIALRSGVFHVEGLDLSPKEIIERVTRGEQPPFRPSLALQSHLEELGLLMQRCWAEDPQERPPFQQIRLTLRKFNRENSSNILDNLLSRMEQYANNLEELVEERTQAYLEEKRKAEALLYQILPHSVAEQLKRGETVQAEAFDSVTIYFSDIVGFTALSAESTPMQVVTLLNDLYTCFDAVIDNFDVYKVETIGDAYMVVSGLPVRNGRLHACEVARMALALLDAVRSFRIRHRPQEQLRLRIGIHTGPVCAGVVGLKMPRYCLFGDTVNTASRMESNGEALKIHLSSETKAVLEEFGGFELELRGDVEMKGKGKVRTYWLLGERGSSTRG
GC-B act: GC-B (human) receptor activation; P20594; HEK293-GC-B cells, CNP EC30, cGMP TR-FRET; 0% at EC30 CNP, 100% saturating CNP; activation, % at 10 µM; 370,000 tested, 0.11% active;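 active = activation at 10 µM reaching about 35% in either raw or pattern-adjusted values, limit read from the data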
Rev-erbA mod: modulators of human Rev-erb alpha DNA binding. P20393. Rev-erbα–FITC-DNA binding, fluorescence polarization, 90 min. activity, % at 10 µM. 370,000 tested, 0.79% active;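 active = activity above about 14%, limit read from the data; passing the limit was not always enough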;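 also: 0% = DMSO wells with 35 nM protein and 100% = DMSO wells with 750 nM protein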
V-ATPase pHluor: yeast V-ATPase proton transport regulation by pHLuorin; 350,000 tested, 0.37% active; S. cerevisiae, pHLuorin cytosolic pH fluorescence; AID 504577; response, % at 10 µM; in the data active = response mostly above about 7.3%, no sharp cut-off; inactive = mostly below about 5.4%; also: actives read high
PG9 Ab binder: small molecules binding HIV-1 gp120 antibody PG9 | TR-FRET gp120-PG9 antibody binding | 360,000 tested, 0.43% active | inhibition, % at 6.7 µM; in the data active = inhibition above about 8.5%
PG9 binder conf: confirmation of small molecules binding HIV-1 gp120 antibody PG9. shares compounds with PG9 Ab binder. TR-FRET PG9 antibody binding, biochemical. inhibition, % at 6.7 µM. 1,500 tested, 90% active. AID 651571; in the data active = inhibition above about 9%
PGV04 Ab binding: binds control antibody PGV04 in PG9 binder counter-screen | shares compounds with PG9 Ab binder | TR-FRET PGV04 antibody-gp120 binding, biochemical | inhibition, % at 6.7 µM | 1,500 tested, 95% active | AID 651604; in the data active = inhibition above about 9.5%
Numbers without * were called inactive; . = no result shown.

SMILES	GC-A act	GC-B act	Rev-erbA mod	V-ATPase pHluor	PG9 Ab binder	PG9 binder conf	PGV04 Ab binding
COc1ccc(-c2cc(-c3nnc4sc(Cc5cccs5)nn34)[nH]n2)cc1	13	-8	-10	.	.	.	.
CCOc1ccc(CC(=O)Nc2c(C(=O)Nc3ccccc3)oc3ccccc23)cc1OCC	0	1	13	2	23*	22*	33*
CC(C)CCCC(C)[C@H]1CCC2C3CC=C4C[C@@H](O)CC[C@]4(C)C3CC[C@@]21C (stereo partly specified)	.	.	2	.	.	.	.
COc1ccc(-c2cc(C(F)(F)F)c(C#N)c(SCC(=O)O)n2)cc1	-4	-4	0	0	-1	.	.
Cc1onc(-c2ccccc2Cl)c1C(=O)Nc1nnc(-c2ccc(Cl)cc2Cl)s1	4	-5	-1	1	15*	39*	55*
N=c1n(CCN2CCCCC2)c2ccccc2n1CC(=O)c1cccs1	-9	-9	9	2	-2	.	.
Cc1nn(C)cc1CN(C)C(=O)c1cc(-c2ccccc2)nc2ccc(Br)cc12	2	-7	8	-1	13*	21*	26*
O=C(NCc1cccnc1)c1ccc(Cn2c(=S)[nH]c3ccc(Br)cc3c2=O)cc1	-2	-3	9	-3	10*	13*	13*
CCN(CC)CCCN1C(=O)C(O)=C(C(=O)c2cc3ccccc3o2)C1c1ccccn1 (stereo unspecified)	7	1	-7	4	25*	55*	72*
COc1ccc(-c2cn3c(C)c(C(=O)Nc4cc(NC(C)=O)ccc4OC)sc3n2)cc1	3	-5	-4	-2	12*	9.8*	31*
Cc1ccc(Cn2cc(S(=O)(=O)c3ccc(Cl)cc3)c(=O)c3cc(F)ccc32)cc1	7	8	0	0	8.7*	12*	21*
O=C(Nc1ccc(Cl)cc1Cl)O[C@@H]1CC[C@@]23CCCN2C(=O)CCC[C@H]3C1	-3	1	3	.	.	.	.
CNC(=O)NC(=O)CSc1nc(-c2cccs2)c(C#N)c(=O)[nH]1	45*	23	5	-2	58*	58*	70*
COc1ccc(C(=O)COC(=O)c2ccc(N(C)C)cc2)cc1	-1	10	6	7	15*	23*	26*
COc1cccc(C2/C(=C(\O)c3ccc4c(c3)OCCO4)C(=O)C(=O)N2CC2CCCO2)c1 (stereo unspecified)	3	5	1	-3	9.2*	16*	20*
COc1ccc(-c2cc(C(F)(F)F)c3c(N)c(C(=O)NCCSC)sc3n2)cc1	21	-7	-4	-5	3	.	.
Cc1ccc(C(=O)NNC(=S)NC(=O)c2ccco2)cc1	-2	1	-5	2	-1	.	.
COC(=O)C1CN(Cc2ccccc2)CCS(=O)(=O)N1Cc1ccccc1F (stereo unspecified)	-7	-1	-1	.	.	.	.
Cc1n[nH]c(C)c1CCCCOc1ccccc1	4	5	-12	-2	-2	.	.
O=C(O)c1cc(-c2ccc3c(c2)OCO3)nc2ccc(Br)cc12	10	-2	0	-3	20*	28*	34*
Cc1cc(C)cc(-c2nnc(SCC(=O)Nc3cc(C)on3)o2)c1	-3	-2	3	8	14*	22*	34*
Cc1ccc(S(=O)(=O)N(C)Cc2cc3cc(C)ccc3[nH]c2=O)cc1	2	6	9	5	17*	28*	44*
CCc1c(C)sc(NC(=O)CCc2ccc(OC)cc2)c1C(N)=O	0	-1	-2	-2	1	.	.
CCCC(=O)OC12CCCN(C1)/C(=C/c1ccccc1)C2 (stereo unspecified)	-2	2	-1	.	.	.	.
O=C(OCc1cn(Cc2c(F)cccc2F)nn1)N1CCCC1	4	-5	3	.	.	.	.
SMILES	GC-A act	GC-B act	Rev-erbA mod	V-ATPase pHluor	PG9 Ab binder	PG9 binder conf	PGV04 Ab binding
O=C1c2ccccc2C(=O)N1c1ccccc1	-2	-1	8	-2	-1	.	.
COc1cccc(-c2nnc(NC(=O)Cc3cccs3)s2)c1	-2	2	16	2	13*	18*	39*
Cc1ccc(OCc2ccc(C(=O)Nc3nccs3)o2)cc1	3	-5	0	0	14*	15*	21*
COC(=O)c1ccccc1NC(=O)COc1ccc2c(c1)OCO2	6	4	11	0	9.2*	6	7
Cc1c(C(=O)N2CCN(c3ccc(F)cc3)CC2)sc2ncnc(N3CCN(c4ccccn4)CC3)c12	-8	0	3	1	0	.	.
Cc1nn(-c2ccc(F)cc2)c(Cl)c1/C=C/C(=O)N1CCNC(=O)C1	2	-7	6	-1	-1	.	.
Cc1cc2cccc(C)c2nc1SCC(=O)NCC1CCCO1 (stereo unspecified)	-5	0	4	1	-1	.	.
CN(C)CC(=O)N[C@@H]1C[C@@H]2O[C@@H](CO)CC[C@@H]2O[C@@H]1CCc1ccc(-c2ccc(F)cc2)cc1	16	-1	-6	.	.	.	.
C=CCn1c(SCC(=O)Nc2ccc(CCCC)cc2)nnc1-c1ccc(Cl)cc1	-1	3	13	.	.	.	.
Cc1nc2sccn2c(=O)c1S(=O)(=O)Nc1cccc(Cl)c1C	-4	-5	2	-1	9.8*	16*	16*
O=C1C(=O)N(CCN2CCOCC2)C(c2ccccc2)/C1=C(\O)c1ccc2c(c1)OCCO2 (stereo unspecified)	8	3	-6	3	15*	21*	23*
Oc1[nH]c2ccccc2c1N=NC(=S)N1CCOCC1	.	.	.	1	.	.	.
Cc1cc(N2C(=O)C(O)=C(C(=O)c3cc4ccccc4o3)C2c2ccc(Cl)cc2)no1 (stereo unspecified)	13	-2	7	0	26*	33*	51*
Nc1ccc2c(c1)[nH]c(=O)c1ccccc12	-2	-10	7	-3	4	.	.
